TIM10 inh: TIM10 yeast growth inhibition | AID 463195 | inhibition, % at 10 µM | S. cerevisiae TIM10 strain growth, BacTiter-Glo luminescence, 24 h | 330,000 compounds, 1.4% hits;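 active = inhibition of 40% or more at the single tested concentration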;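 note: wild-type TIM10 isogenic control strain grown at permissive 25 °C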
Calb FLC: C. albicans growth modulation with fluconazole. C. albicans CaCi-2 (fluconazole-resistant clinical isolate) + fluconazole, Alamar Blue growth, 48 h. growth inhibition, % (test concentration not listed). 300,000 compounds, 0.57% hits. AID 1979;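 active = growth inhibition above about 58% in most replicates, limit read from the data, passing the limit was not always enough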;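 note: all wells also contain fluconazole at 8 µg/ml as a sub-toxic cotreatment; 0% = median of DMSO wells and 100% = median of geldanamycin control wells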
PfHsp90 set2: growth inhibition of yeast expressing Plasmodium Hsp90; AID 504621; inhibition, % at 9.4 µM; S. cerevisiae expressing PfHsp90, BacTiter-Glo ATP, 48 h; yeast lacking PDR1 and PDR3 efflux regulators; 310,000 compounds, 0.32% hits;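 active = every replicate shows inhibition above about 80%, whatever the replicate mean, limit read from the data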;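 note: 0% = DMSO neutral controls and 100% = 20 µM radicicol positive controls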
tim10-1 inh: growth inhibitors of tim10-1 mutant yeast | S. cerevisiae tim10-1 ts strain growth, BacTiter-Glo, 24 h | inhibition, % at 20 µM | 330,000 compounds, 2.2% hits | AID 463190;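 active = inhibition of at least 40%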;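 note: mutant grown at 25 °C; 0% = DMSO wells with yeast and 100% = wells holding no yeast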
SKKanGAS inh: inhibitors of SKKanGAS S. pyogenes growth in kanamycin (SK-promoter or general growth effect) | 300,000 compounds, 1.3% hits | inhibition, % at 7.5 µM | BacTiter-Glo, 6 h;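 active = mean replicate score, as percent of positive control median, at least 50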;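 note: strain carries kanamycin resistance gene driven by streptokinase promoter and grows in 40 µg/ml kanamycin; loss of luminescence reflects streptokinase promoter inhibition or plain growth inhibition; 0% = median of DMSO wells and 100% = positive control at its reference dose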
tim23-1 inh: growth inhibitors of tim23-1 mutant yeast; S. cerevisiae tim23-1 growth, BacTiter-Glo luminescence, 24 h; inhibition, % at 20 µM; 330,000 compounds, 1.3% hits; AID 463212;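 active = growth inhibition of the mutant yeast at or above 50%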;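 note: temperature-sensitive mutant grown at 25 °C; plate controls were DMSO-treated mutant yeast for no effect and medium wells lacking yeast for full effect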
The depositor's hits bear a star; ? = inconclusive; · = no result shown. Hits are enriched below; roughly 4.7% of the tested compounds scored in any of these assays.

SMILES	TIM10 inh	Calb FLC	PfHsp90 set2	tim10-1 inh	SKKanGAS inh	tim23-1 inh
CCOC(=O)C1=NN(C(C)=O)C2C(=O)N(CC)C(=O)C12 (stereo unspecified)	10	0	·	12	-1	6
CCCCCOCC1CC(C/C(C)=N/NC(N)=S)C(=O)O1 (stereo unspecified)	6	-9	19	12	-6	7
Cc1cc(C)c2[nH]c(O)c(N=NC3=NC(=O)CS3)c2c1	14	-2	32	1	5	13
CC(=O)Nc1cccc(NC(=O)c2cccc3cccnc23)c1	-5	1	5	4	1	9
Oc1nc(Nc2ccccc2)sc1/C=C1\C=Nc2ccccc21	-9	91*	7	-46	54*	17
Cc1ccccc1OCCC(=O)OCC(=O)c1c(N)n(CC(C)C)c(=O)n(C)c1=O	11	-7	7	15	0	31
C=CCNC(=O)Cn1nnc(-c2ccc(-c3ccc(OC)cc3)cc2)n1	2	-3	6	18	4	3
CC(C(=O)NC1C(=O)N2C(C(=O)O)=C(CSc3nnnn3C)CSC12)n1cc(Cl)cn1 (stereo unspecified)	6	-11	-21	9	105*	2
COCc1c(CCl)cnc(C)c1O	6	6	12	1	16	10
O=c1[nH]n(-c2ccccc2)c(=O)c(Cl)c1Cl	8	2	10	33	-1	24
Cc1ccccc1OCC(=O)Nc1ccc(C(=O)Nc2ccccc2C(=O)O)cc1	13	12	16	-12	59*	3
Cc1ccccc1-n1nc(C(=O)c2cccs2)cc(-c2nc3ccccc3[nH]2)c1=N	29	-16	·	36	86*	25
COC(=O)c1sc(-c2ccc(C(C)(C)C)cc2)cc1NC(=O)c1ccccc1C(=O)O	18	0	-19	27	54*	35
NC1CCN(c2cccc(Cl)n2)CC1	2	-13	·	-1	-3	4
COc1ccc(C(CNC(=O)C(C)Oc2ccc(Br)cc2)N2CCCCC2)cc1 (stereo unspecified)	-4	·	-33	5	·	6
Cn1c(C(=O)NC2CCCCC2)cc2c(=O)n(C)c3ccccc3c21	6	4	0	20	-13	22
COc1ccccc1CC(O)CC1c2c(cc3c(c2OC)OCO3)CCN1C (stereo unspecified)	6	·	28	20	·	8
Nc1ccc2nc(-c3ccc(Cl)cc3)[nH]c2c1	17	4	11	-2	84*	14
O=C(Nc1ccc(NC(=S)NC(=O)c2ccco2)cc1)c1ccccc1	-5	19	-2	-79	8	-19
CCC(C)Sc1ccc(-c2nc3ccc(C)cn3c2NCc2ccccc2)cc1OC (stereo unspecified)	37	28	-14	36	53*	50
CC(=O)Nc1cccc(NC(=O)COc2ccccc2C)c1	0	5	13	20	-2	-1
O=C(CSCc1cccc(CSCC(=O)Nc2ccccc2)n1)Nc1ccccc1	6	111*	7	1	1	4
Cc1cc(C)n(-c2nc3ccccc3c(=O)n2OCC#N)n1	10	81*	-34	14	36	-26
COc1ccc(Cl)cc1C(=O)NNC(=S)NC(=O)c1cc(-c2ccccc2)nc2ccccc12	16	22	-9	9	80*	11
CCN(CC)C(=S)Sc1c(-c2ccccc2)c2cc(Cl)ccc2[nH]c1=O	23	-21	-7	30	92*	11
SMILES	TIM10 inh	Calb FLC	PfHsp90 set2	tim10-1 inh	SKKanGAS inh	tim23-1 inh
COc1ccc(N2CC(C(=O)N3CCCC(C)C3)CC2=O)cc1 (stereo unspecified)	5	0	11	3	-4	-11
O=C1NC(=O)/C(=C\c2ccc(Br)o2)S1	27	87*	-2	18	-8	20
CSc1cccc(NC(=O)OC2CCCCCCCCCCC2)c1	7	1	11	-5	66*	11
C=CCc1cccc(/C=N/NC(=O)C(C)Nc2cccc(C)c2)c1O (stereo unspecified)	29	8	12	25	60*	9
O=C1COc2ccc(C(=O)COC(=O)Cc3ccc(F)cc3)cc2N1	7	3	·	22	-5	19
Cc1ccc(/C=c2\sc3nc(-c4cccs4)nn3c2=O)o1	9	0	-10	13	-5	-1
COc1ccc(C2=CC3=C(Br)C(=O)C(C)(OC(=O)c4cccs4)C(=O)C3=CO2)cc1 (stereo unspecified)	-6	-2	107*	20	2	-4
COc1ccc(Oc2nc(-c3ccccn3)ncc2OC)cc1	-13	-2	4	18	54*	-24
Cn1nnnc1SCC(=O)Nc1nc(-c2ccccc2)c(-c2ccccc2)o1	11	1	-3	17	59*	13
COc1cc(C2c3cc4c(cc3OC(C)(N3CCCC3)C2C)OCO4)cc(OC)c1OC (stereo unspecified)	·	·	-8	·	·	·
CCN(CC)c1ccc(/C=N/Nc2ccc(C)cc2)c(O)c1	·	·	-4	·	·	·
Cc1ccccc1C(=O)NNC(=S)NC(=O)c1ccc(Cl)cc1Cl	23	91*	-95	15	28	0
O=C1N/C(=N\N=C\c2cccnc2)SC1Cc1ccc(SC(F)F)cc1 (stereo unspecified)	26	70	18	23	93*	14
COc1cccc(C2=Nc3cccc4cccc(c34)N2)c1	37	-16	-10	19	12	47
Cc1ccc(C)c(NC(=O)CN(C)C(=O)c2cc(C3CC3)nn2-c2ccccc2)c1	-9	·	7	-13	·	14
Cc1ccn2c(Nc3ccccc3)c(-c3ccccn3)nc2c1	19	5	3	-16	76*	-21
COc1cccc(/C=C2/SC(=S)N(CC(=O)NNC(=O)c3ccccc3O)C2=O)c1	25	-24	0	-6	98*	1
CC(C)CC(=O)NC(NC(=S)Nc1sc2c(c1C#N)CCCC2)C(Cl)(Cl)Cl (stereo unspecified)	7	?	·	13	56*	16
Cn1nnnc1SCc1cc(=O)n2ccsc2n1	2	6	4	-11	14	-8
Cc1cc(C)c2[nH]c(C(=O)Nc3ccc(F)cc3Br)cc2c1	21	11	-38	1	6	11
COc1cccc(NC(=O)c2ccc(NS(=O)(=O)c3cccs3)cc2)c1	3	·	·	12	·	17
